Screen size: about 39,000 compounds; about 3,300 (8.5%) were called active. This is one part of a sample in which actives are shown more often than they occur.

The test system of the assay is HepG2. Kind of assay: cytotoxicity call (relative viability < 0.9). Conditions: 10 µM.
`COc1ccc(CNC(=O)C[C@H]2CC[C@@H]3[C@H](COc4ccc(NC(=O)C(C)C)cc4C(=O)N3C)O2)cc1`: the cytotoxicity call was “inactive”. The entry for `COc1ccccc1C#Cc1ccc2c(c1)O[C@@H](CN(C)Cc1cncnc1)[C@H](C)CN([C@H](C)CO)S2(=O)=O` is “inactive”; for `C[C@@H]1CN([C@@H](C)CO)C(=O)c2cccc(NS(=O)(=O)c3ccc(F)cc3)c2O[C@H]1CN(C)Cc1ccc(Cl)c(Cl)c1` it is “inactive”. Consider `Cc1ccc(S(=O)(=O)N(C)C[C@@H]2OCCCC[C@H](C)Oc3ccc(NS(=O)(=O)c4ccc(F)cc4)cc3C(=O)N([C@@H](C)CO)C[C@H]2C)cc1`, for which the cytotoxicity call was “active”. The entry for `C[C@H]1CN([C@@H](C)CO)C(=O)c2cc(C3=CCCC3)cnc2O[C@@H]1CN(C)C(=O)Nc1ccc(C(F)(F)F)cc1` is “inactive”. The same measure for `C[C@H](CO)N1C[C@H](C)[C@@H](CN(C)S(=O)(=O)c2cn(C)cn2)Oc2ccc(NS(=O)(=O)c3cn(C)cn3)cc2CC1=O`: “inactive”.

Take `COc1ccc(NC(=O)Nc2ccc3c(c2)C(=O)N([C@@H](C)CO)C[C@H](C)[C@H](CN(C)C(=O)NC2CCCCC2)OCCCC[C@H](C)O3)cc1`: the cytotoxicity call was “inactive”. The entry for `O=C(N[C@H]1C=C[C@@H](CC(=O)N2CCOCC2)O[C@@H]1CO)c1ccccn1` is “inactive”; for `Cc1noc(C)c1NC(=O)Nc1ccc2c(c1)C(=O)N([C@H](C)CO)C[C@@H](C)[C@H](CN(C)Cc1ccc(C(F)(F)F)cc1)O2` it is “inactive”; for `C[C@@H]1CN([C@@H](C)CO)C(=O)c2cccc(NS(=O)(=O)c3ccccc3)c2O[C@@H]1CN(C)Cc1ccc(-c2ccccc2)cc1` it is “inactive”. The entry for `COc1ccc(NC(=O)N(C)C[C@H]2Oc3c(NC(=O)C4CCOCC4)cccc3C(=O)N([C@@H](C)CO)C[C@@H]2C)cc1` is “inactive”; for `C[C@H](CO)N1C[C@H](C)[C@H](CN(C)S(=O)(=O)c2ccc(Cl)cc2)Oc2ccc(NC(=O)CCN3CCOCC3)cc2C1=O` it is “inactive”. The entry for `CN(Cn1[nH]c(=O)ccc1=O)c1ccccc1` is “inactive”; for `CC(/C=C/C(=O)NO)=C\c1ccccc1OCc1cn(CCNC(=O)[C@@H](NS(=O)(=O)c2ccc(C)cc2)C(C)C)nn1` it is “inactive”; for `C[C@H](CO)N1C[C@H](C)[C@H](CN(C)Cc2ccc(Cl)c(Cl)c2)OCCCC[C@H](C)Oc2ccc(NS(=O)(=O)c3ccc(F)cc3)cc2C1=O` it is “inactive”.

As for `N=C(N)Nc1nc(=O)c2ccccc2s1`, the cytotoxicity call is “inactive”. The entry for `COc1ccc(NC(=O)Nc2ccc3c(c2)C(=O)N([C@@H](C)CO)C[C@H](C)[C@@H](CN(C)Cc2ccc(-c4ccccc4)cc2)O3)cc1` is “inactive”; for `C[C@@H]1CCCCO[C@H](CN(C)Cc2ccc(C(F)(F)F)cc2)[C@H](C)CN([C@@H](C)CO)C(=O)c2cc(NC(=O)c3ccncc3)ccc2O1` it is “inactive”. Take `C[C@@H]1CN([C@@H](C)CO)C(=O)Cc2cc(NS(=O)(=O)c3cccs3)ccc2O[C@H]1CN(C)Cc1ccc(Cl)c(Cl)c1`: the cytotoxicity call was “inactive”. The entry for `CN(C)CCCNC(=O)[C@H]1[C@H](CO)[C@H]2Cn3c(ccc(-c4cccc(C(=O)N(C)C)c4)c3=O)[C@@H]1N2` is “inactive”; for `Cc1ccc(S(=O)(=O)Nc2ccc3c(c2)C(=O)N([C@@H](C)CO)C[C@H](C)[C@H](CN(C)Cc2ccc(Oc4ccccc4)cc2)O3)cc1` it is “inactive”. The same measure for `C[C@@H]1CN([C@H](C)CO)S(=O)(=O)c2ccc(C#Cc3cccnc3)cc2O[C@@H]1CN(C)C(=O)Nc1ccc2c(c1)OCO2`: “inactive”.

Regarding `CCS(=O)(=O)NCC[C@@H]1CC[C@@H](NC(=O)C2CC2)[C@@H](CO)O1`, the cytotoxicity call was “inactive”. For the compound `C=CCC[C@H](Cc1ccc(F)cc1)C(=O)O[C@H](CNC(=O)[C@@H](CC=C)CC(=O)N(CCO)Cc1ccccc1)c1ccccc1`, the cytotoxicity call is “inactive”. The entry for `C[C@H]1CN([C@@H](C)CO)C(=O)c2cc(NC(=O)Nc3ccc4c(c3)OCO4)ccc2O[C@H]1CN(C)C(=O)Nc1ccc(C(F)(F)F)cc1` is “inactive”; for `c1ccc2nc(-c3cn[nH]c3)ccc2c1` it is “inactive”. The entry for `CCCNC(=O)N1C[C@@H](O)COC[C@H]2O[C@@H](CC(=O)NCCCN3CCOCC3)CC[C@@H]21` is “inactive”; for `CC(C)(C)Nc1nc(=O)[nH]c(=O)[nH]1` it is “inactive”.

`CC(/C=C/C(=O)NO)=C\c1ccccc1OCc1cn(-c2ccc(C[C@H]3C(=O)O[C@@H](Cc4ccccc4)[C@H]4[C@@H]5C=CCCC=C5CN43)cc2)nn1`: the cytotoxicity call is “inactive”. `C[C@@H]1CCCCO[C@@H](CN(C)Cc2ccncc2)[C@@H](C)CN([C@H](C)CO)C(=O)c2cc(NC(=O)C3CCCCC3)ccc2O1`: the cytotoxicity call was “inactive”. The entry for `C[C@H]1CN([C@@H](C)CO)C(=O)Cc2cc(NS(=O)(=O)c3ccc(Cl)cc3)ccc2O[C@H]1CN(C)Cc1ccc(Cl)c(Cl)c1` is “active”; for `CCO[C@H]1OC(C(=O)N2CCN(Cc3ccccc3)CC2)=C[C@@H](c2cn(C(C)=O)c3ccccc23)[C@@H]1CCCOC(=O)NCCCCCC(=O)NO` it is “inactive”. In the case of `OC[C@H]1CC[C@@H]2O[C@H](CCc3ccc(C#Cc4ccccc4)cc3)[C@@H](n3cc(-c4ccccc4)nn3)C[C@@H]2O1`, the cytotoxicity call was “active”. The same measure for `CC(=O)OCC(=O)NCCCOc1cccc(CN2CCCCC2)c1.Cl`: “inactive”. The entry for `C[C@@H]1CCCCO[C@H](CN(C)C(=O)Cc2ccccc2)[C@@H](C)CN([C@@H](C)CO)C(=O)c2cc(NC(=O)c3ccccc3)ccc2O1` is “inactive”; for `C[C@H]1CN([C@@H](C)CO)C(=O)Cc2cc(NC(=O)Nc3ccc(C(F)(F)F)cc3)ccc2O[C@@H]1CN(C)C(=O)Nc1ccc(C(F)(F)F)cc1` it is “inactive”.

Turning to `Cc1nc(S(=O)(=O)N[C@H]2CCS(=O)(=O)C2)cn1C`, the cytotoxicity call was “active”. Consider `CC[C@@H](C)c1ccc(NC(=O)c2ccc(N(CC)CC)cc2)cc1`, for which the cytotoxicity call was “inactive”.

Turning to `C[C@@H]1CN([C@@H](C)CO)C(=O)c2cc(N(C)C)ccc2O[C@@H](C)CCCCO[C@H]1CN(C)C(=O)Nc1cccc2ccccc12`, the cytotoxicity call was “inactive”. Consider `Cn1cc(-c2cc3c(N4CCN(c5ncc([C@@](C)(N)c6ccc(F)cc6)cn5)CC4)ncnn3c2)cn1`, for which the cytotoxicity call is “active”. Regarding `C[C@@H]1CN([C@H](C)CO)C(=O)Cc2cc(NS(=O)(=O)c3ccccc3)ccc2O[C@@H]1CN(C)Cc1ccc(Oc2ccccc2)cc1`, the cytotoxicity call is “active”.

As for `C[C@@H]1CCCCO[C@@H](CN(C)Cc2ccc(C(F)(F)F)cc2)[C@@H](C)CN([C@@H](C)CO)C(=O)c2cc(NC(=O)CCCN(C)C)ccc2O1`, the cytotoxicity call was “inactive”.

`COc1ccc(S(=O)(=O)N(C)C[C@@H]2Oc3ccc(NC(=O)Cn4cnnn4)cc3C(=O)N([C@H](C)CO)C[C@H]2C)cc1`: the cytotoxicity call was “inactive”. As to `C[C@@H]1CCCCO[C@@H](CN(C)S(=O)(=O)c2cccs2)[C@H](C)CN([C@@H](C)CO)C(=O)c2cc(NC(=O)Nc3ccccc3)ccc2O1`, the cytotoxicity call was “inactive”.

Take `O=C(C[C@@H]1C=C[C@H](NS(=O)(=O)c2ccc(F)cc2)[C@@H](CO)O1)N1CCC(Cc2ccccc2)CC1`: the cytotoxicity call is “inactive”. The same measure for `C[C@H](CO)N1C[C@H](C)[C@@H](CN(C)S(=O)(=O)c2ccccc2C#N)OCc2cnnn2CCCC1=O`: “inactive”. Regarding `C[C@@H]1CCCCO[C@H](CN(C)C(=O)Nc2ccc(F)cc2)[C@@H](C)CN([C@H](C)CO)C(=O)c2cc(NC(=O)C3CCCCC3)ccc2O1`, the cytotoxicity call was “inactive”. The entry for `COc1ccccc1CN(C)C[C@@H]1OCc2ccccc2-c2c(n(C)c3ccccc23)C(=O)N([C@H](C)CO)C[C@H]1C` is “inactive”; for `COc1ccc(CN(C)C[C@@H]2Oc3ccc(NC(=O)CCN4CCOCC4)cc3C(=O)N([C@@H](C)CO)C[C@H]2C)cc1` it is “inactive”. For the compound `Cc1cn2c(=O)c(C(=O)O)cnc2s1`, the cytotoxicity call was “inactive”. For the compound `COc1ccc(CC(N)C(=O)NC2C(CO)OC(n3cnc4c(N(C)C)ncnc43)C2O)cc1.Cl.Cl` (stereo not drawn), the cytotoxicity call was “active”. The same measure for `NC(=O)c1ccc([N+](=O)[O-])cc1Cl`: “inactive”; for `C[C@H]1CN([C@@H](C)CO)C(=O)c2cc(NC(=O)CCN3CCOCC3)ccc2O[C@@H]1CN(C)C(=O)Nc1ccc(F)cc1`: “inactive”. For `COc1ccc(-c2coc3c(O)c(O)c(OC)cc3c2=O)cc1`, the cytotoxicity call was “active”.

Regarding `CCN(CC)CCCCNc1ncc2cc(-c3c(Cl)cccc3Cl)c(NC(=O)NC(C)(C)C)nc2n1`, the cytotoxicity call is “active”. The same measure for `COc1ccccc1C#Cc1cnc2c(c1)C(=O)N([C@H](C)CO)C[C@H](C)[C@H](CN(C)S(=O)(=O)c1cn(C)cn1)O2`: “inactive”; for `C=CC1=C(C)C(=Cc2[nH]c(Cc3[nH]c(C=C4NC(=O)C(C)=C4C=C)c(C)c3CCC(=O)O)c(CCC(=O)O)c2C)NC1=O`: “inactive”; for `Cc1ccc(S(=O)(=O)Nc2ccc3c(c2)C(=O)N([C@H](C)CO)C[C@H](C)[C@@H](CN(C)S(=O)(=O)c2ccc(C)cc2)OCCCC[C@H](C)O3)cc1`: “inactive”. Consider `C[C@H]1CN([C@@H](C)CO)C(=O)Cc2cc(NC(=O)Cn3cnnn3)ccc2O[C@@H]1CN(C)Cc1ccc(Cl)c(Cl)c1`, for which the cytotoxicity call was “inactive”.

With `COc1ccccc1C#Cc1cnc2c(c1)C(=O)N([C@H](C)CO)C[C@@H](C)[C@H](CN(C)S(=O)(=O)c1cn(C)cn1)O2`, the cytotoxicity call is “active”. The entry for `C[C@@H]1CCCCO[C@H](CN(C)Cc2ccc(C(F)(F)F)cc2)[C@H](C)CN([C@H](C)CO)C(=O)c2cc(N(C)C)ccc2O1` is “active”. The entry for `C[C@@H]1CN([C@H](C)CO)C(=O)c2cc(NS(=O)(=O)c3ccc(F)cc3)ccc2O[C@@H](C)CCCCO[C@H]1CN(C)C(=O)Nc1ccccc1` is “active”.

Take `CC(C)NC(=O)Cn1ccc([N+](=O)[O-])n1`: the cytotoxicity call is “inactive”.

The record behind these values is the antibiotic and cytotoxicity screens of Wong et al. (2023).
